# Reference: publication PMC7862700, “An all-to-all approach to the identification of sequence-specific readers for epigenetic DNA modifications on cytosine”
# What was measured:
# Test in all cases: DAPPL (digital affinity profiling via proximity ligation, sequencing); 10 mM Tris-HCl pH 7.5, 50 mM NaCl, 1 mM DTT, 4% glycerol, room temperature, 30 min; GST-TFs on glutathione beads, 16-mer random dsDNA library, 0.1% formaldehyde crosslink after washing; high values mean tight binding
# Conditions in all cases: protein: recombinant; tags: N-terminal GST; dsDNA, one strand shown
# ERF = target: T1, ERF (Homo sapiens, UniProt P50548 1-548)
# T1 sequence: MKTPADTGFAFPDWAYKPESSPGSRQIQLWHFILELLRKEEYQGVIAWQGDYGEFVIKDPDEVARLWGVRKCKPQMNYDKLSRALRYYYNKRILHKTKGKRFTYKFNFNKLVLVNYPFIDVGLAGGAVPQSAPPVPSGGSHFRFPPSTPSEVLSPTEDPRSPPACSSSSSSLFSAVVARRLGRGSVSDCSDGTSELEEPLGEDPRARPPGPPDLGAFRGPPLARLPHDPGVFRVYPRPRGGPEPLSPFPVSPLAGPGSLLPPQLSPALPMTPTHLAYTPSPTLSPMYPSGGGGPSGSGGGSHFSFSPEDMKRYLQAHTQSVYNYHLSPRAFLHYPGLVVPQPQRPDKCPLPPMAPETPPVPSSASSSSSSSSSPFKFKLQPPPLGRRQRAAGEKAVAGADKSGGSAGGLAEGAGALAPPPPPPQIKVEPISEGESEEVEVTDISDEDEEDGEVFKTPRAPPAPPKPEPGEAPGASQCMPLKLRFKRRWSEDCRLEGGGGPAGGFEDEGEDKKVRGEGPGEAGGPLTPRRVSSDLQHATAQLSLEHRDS
# In short: (§1)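 After expression in yeast as GST fusions, human transcription factors were bound to glutathione beads, DNA-barcoded and mixed with a tag-only sample. The pools were incubated with 200 nmole of a 16-mer random double-stranded DNA library in Tris/NaCl/DTT/glycerol buffer (30 min, room temperature), washed and crosslinked with 0.1% formaldehyde. Proximity ligation with BsaI/T4 ligase ran for 1 h at 37 °C, before PCR amplification and sequencing on an Illumina NextSeq500. Binding signal is a hexamer's read frequency for a factor divided by its frequency for the tag-only sample.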
# ETV3L = target: T2, ETV3L (Homo sapiens, UniProt Q6ZN32 1-361)
# T2 sequence: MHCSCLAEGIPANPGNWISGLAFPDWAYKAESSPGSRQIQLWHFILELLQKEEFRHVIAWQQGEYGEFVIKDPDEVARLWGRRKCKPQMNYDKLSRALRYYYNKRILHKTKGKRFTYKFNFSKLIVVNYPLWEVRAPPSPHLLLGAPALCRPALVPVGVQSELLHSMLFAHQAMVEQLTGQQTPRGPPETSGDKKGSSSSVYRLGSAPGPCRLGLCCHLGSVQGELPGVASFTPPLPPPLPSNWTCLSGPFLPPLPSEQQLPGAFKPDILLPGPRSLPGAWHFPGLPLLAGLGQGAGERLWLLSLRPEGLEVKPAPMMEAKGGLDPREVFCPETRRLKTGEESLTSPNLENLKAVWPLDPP
# In short: as §1
# ETS2 = target: T3, ETS2 (Homo sapiens, UniProt P15036 1-469)
# T3 sequence: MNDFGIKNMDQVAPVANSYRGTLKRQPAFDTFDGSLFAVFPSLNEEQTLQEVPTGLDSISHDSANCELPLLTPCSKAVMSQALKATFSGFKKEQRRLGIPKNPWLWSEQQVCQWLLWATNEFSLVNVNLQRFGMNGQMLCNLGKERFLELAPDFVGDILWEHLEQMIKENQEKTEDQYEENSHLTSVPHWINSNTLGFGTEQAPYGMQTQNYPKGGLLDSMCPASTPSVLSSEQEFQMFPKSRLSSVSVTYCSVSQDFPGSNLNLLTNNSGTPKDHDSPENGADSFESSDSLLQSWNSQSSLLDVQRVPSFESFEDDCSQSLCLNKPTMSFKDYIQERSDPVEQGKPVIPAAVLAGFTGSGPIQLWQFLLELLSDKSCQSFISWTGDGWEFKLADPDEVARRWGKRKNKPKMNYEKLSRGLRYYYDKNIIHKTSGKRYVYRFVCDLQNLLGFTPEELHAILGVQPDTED
# In short: as §1
# SPDEF = target: T4, SPDEF (Homo sapiens, UniProt O95238 1-335)
# T4 sequence: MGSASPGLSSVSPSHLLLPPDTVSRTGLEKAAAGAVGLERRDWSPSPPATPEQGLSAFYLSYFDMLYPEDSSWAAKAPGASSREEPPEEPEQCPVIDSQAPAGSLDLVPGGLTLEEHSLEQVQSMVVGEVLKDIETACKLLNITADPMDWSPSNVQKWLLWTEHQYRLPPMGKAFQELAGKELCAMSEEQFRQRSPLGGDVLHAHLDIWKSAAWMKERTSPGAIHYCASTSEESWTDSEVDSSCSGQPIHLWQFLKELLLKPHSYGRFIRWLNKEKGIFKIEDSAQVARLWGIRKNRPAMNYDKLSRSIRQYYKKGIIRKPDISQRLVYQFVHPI
# In short: as §1
# ETV7 = target: T5, ETV7 (Homo sapiens, UniProt Q9Y603 1-341)
# T5 sequence: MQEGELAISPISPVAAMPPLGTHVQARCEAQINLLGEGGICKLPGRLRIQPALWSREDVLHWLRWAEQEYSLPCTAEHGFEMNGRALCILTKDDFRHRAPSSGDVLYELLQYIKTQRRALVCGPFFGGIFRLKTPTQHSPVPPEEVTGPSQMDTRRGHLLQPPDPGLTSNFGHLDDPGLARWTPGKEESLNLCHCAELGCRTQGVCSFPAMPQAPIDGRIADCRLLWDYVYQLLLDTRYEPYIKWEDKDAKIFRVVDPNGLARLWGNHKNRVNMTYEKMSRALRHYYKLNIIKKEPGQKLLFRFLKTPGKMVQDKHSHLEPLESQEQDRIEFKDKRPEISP
# In short: as §1
# ELF5 = target: T6, ELF5 (Homo sapiens, UniProt Q9UKW6-2 1-255)
# T6 sequence: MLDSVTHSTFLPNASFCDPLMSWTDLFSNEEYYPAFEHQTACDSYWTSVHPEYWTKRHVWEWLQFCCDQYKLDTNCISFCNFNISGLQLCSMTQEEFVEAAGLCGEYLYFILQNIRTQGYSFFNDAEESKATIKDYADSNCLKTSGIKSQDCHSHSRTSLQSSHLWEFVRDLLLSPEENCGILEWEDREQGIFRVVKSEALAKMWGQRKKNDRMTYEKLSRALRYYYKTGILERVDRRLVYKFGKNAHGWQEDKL
# In short: as §1
# ETV3 = target: T7, ETV3 (Homo sapiens, UniProt P41162-2 1-143)
# T7 sequence: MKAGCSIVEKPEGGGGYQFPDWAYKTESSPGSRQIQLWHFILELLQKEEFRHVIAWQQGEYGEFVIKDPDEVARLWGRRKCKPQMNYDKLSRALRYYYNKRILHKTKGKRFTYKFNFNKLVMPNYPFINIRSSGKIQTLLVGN
# In short: as §1
# ETV6 = ETV6 (Homo sapiens, UniProt P41212 1-452)
# ETV6, sequence (P41212 whole entry): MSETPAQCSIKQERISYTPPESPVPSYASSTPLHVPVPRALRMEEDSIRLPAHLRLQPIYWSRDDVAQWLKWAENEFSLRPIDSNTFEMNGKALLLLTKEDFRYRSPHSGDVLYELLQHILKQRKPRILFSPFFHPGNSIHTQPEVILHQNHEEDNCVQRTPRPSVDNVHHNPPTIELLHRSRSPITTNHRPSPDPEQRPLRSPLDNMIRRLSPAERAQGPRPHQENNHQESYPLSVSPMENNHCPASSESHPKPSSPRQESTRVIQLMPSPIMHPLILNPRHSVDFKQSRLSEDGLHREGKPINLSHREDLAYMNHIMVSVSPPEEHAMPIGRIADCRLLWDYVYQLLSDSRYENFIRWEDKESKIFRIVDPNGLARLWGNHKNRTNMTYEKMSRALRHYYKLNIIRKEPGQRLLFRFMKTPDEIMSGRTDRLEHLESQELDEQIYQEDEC
# In short: as §1
Sequence,binding signal (ERF),binding signal (ETV3L),binding signal (ETS2),binding signal (SPDEF),binding signal (ETV7),binding signal (ELF5),binding signal (ETV3),binding signal (ETV6)
TTTGAT,"1.21 fold enrichment (6-mer frequency, TF over GST control)","1.28 fold enrichment (6-mer frequency, TF over GST control)","1.26 fold enrichment (6-mer frequency, TF over GST control)","1.12 fold enrichment (6-mer frequency, TF over GST control)","1.28 fold enrichment (6-mer frequency, TF over GST control)","1.26 fold enrichment (6-mer frequency, TF over GST control)","1.32 fold enrichment (6-mer frequency, TF over GST control)","1.26 fold enrichment (6-mer frequency, TF over GST control)"
TAATTG,"1.35 fold enrichment (6-mer frequency, TF over GST control)","1.37 fold enrichment (6-mer frequency, TF over GST control)","1.42 fold enrichment (6-mer frequency, TF over GST control)","1.22 fold enrichment (6-mer frequency, TF over GST control)","1.44 fold enrichment (6-mer frequency, TF over GST control)","1.37 fold enrichment (6-mer frequency, TF over GST control)","1.34 fold enrichment (6-mer frequency, TF over GST control)","1.42 fold enrichment (6-mer frequency, TF over GST control)"
TTAATT,"1.39 fold enrichment (6-mer frequency, TF over GST control)","1.39 fold enrichment (6-mer frequency, TF over GST control)","1.5 fold enrichment (6-mer frequency, TF over GST control)","1.3 fold enrichment (6-mer frequency, TF over GST control)","1.55 fold enrichment (6-mer frequency, TF over GST control)","1.43 fold enrichment (6-mer frequency, TF over GST control)","1.44 fold enrichment (6-mer frequency, TF over GST control)","1.4 fold enrichment (6-mer frequency, TF over GST control)"
TTAATG,"1.05 fold enrichment (6-mer frequency, TF over GST control)","1.19 fold enrichment (6-mer frequency, TF over GST control)","1.2 fold enrichment (6-mer frequency, TF over GST control)","1.19 fold enrichment (6-mer frequency, TF over GST control)","1.26 fold enrichment (6-mer frequency, TF over GST control)","1.19 fold enrichment (6-mer frequency, TF over GST control)","1.21 fold enrichment (6-mer frequency, TF over GST control)","1.19 fold enrichment (6-mer frequency, TF over GST control)"
TTCGTT,"1.37 fold enrichment (6-mer frequency, TF over GST control)","1.37 fold enrichment (6-mer frequency, TF over GST control)","1.3 fold enrichment (6-mer frequency, TF over GST control)","1.39 fold enrichment (6-mer frequency, TF over GST control)","1.55 fold enrichment (6-mer frequency, TF over GST control)","1.32 fold enrichment (6-mer frequency, TF over GST control)","1.3 fold enrichment (6-mer frequency, TF over GST control)","1.29 fold enrichment (6-mer frequency, TF over GST control)"
GTTCTG,"1.12 fold enrichment (6-mer frequency, TF over GST control)","1.23 fold enrichment (6-mer frequency, TF over GST control)","1.05 fold enrichment (6-mer frequency, TF over GST control)","1 fold enrichment (6-mer frequency, TF over GST control)","1.07 fold enrichment (6-mer frequency, TF over GST control)","1.1 fold enrichment (6-mer frequency, TF over GST control)","1.13 fold enrichment (6-mer frequency, TF over GST control)","1.1 fold enrichment (6-mer frequency, TF over GST control)"
TCTCGA,"1.35 fold enrichment (6-mer frequency, TF over GST control)","1.35 fold enrichment (6-mer frequency, TF over GST control)","1.44 fold enrichment (6-mer frequency, TF over GST control)","1.2 fold enrichment (6-mer frequency, TF over GST control)","1.47 fold enrichment (6-mer frequency, TF over GST control)","1.27 fold enrichment (6-mer frequency, TF over GST control)","1.4 fold enrichment (6-mer frequency, TF over GST control)","1.47 fold enrichment (6-mer frequency, TF over GST control)"
